Among the data in PubChem BioAssay (NCI) are growth inhibition values, retold here.

The nature of test [1]: NCI Yeast Anticancer Drug Screen. Data for the rad50 strain (AID 155).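 Note: 0% = growth of vehicle-only cultures of the same strain.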 Conditions: S. cerevisiae rad50 strain growth inhibition, active compounds read high. The essentials: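 Yeast carrying a defined DNA repair defect were exposed to test compounds, and growth was compared with vehicle-treated controls to give percent inhibition.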
Test [2] in a line: NCI Yeast Anticancer Drug Screen. Data for the mec2-1 strain (AID 157). The note with it: S. cerevisiae mec2-1 strain, active compounds read high. The essentials:
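Readout is yeast growth inhibition, normalised to vehicle-treated controls, in the mec2-1 strain exposed to compound.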

A short description of test [3]: NCI Yeast Anticancer Drug Screen. Data for the sgs1 mgt1 strain (AID 161).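 Note: 0% = growth of cultures given vehicle only.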 The note with it: S. cerevisiae sgs1 mgt1 strain, active compounds read high. In outline: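 Percent growth inhibition was derived by comparing compound-exposed mutant yeast with vehicle-exposed cultures. The strain carries alterations in DNA damage repair.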
Test [4] can be described thus: NCI Yeast Anticancer Drug Screen. Data for the cln2 rad14 strain (AID 165).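 Note: 0% = growth equal to vehicle treated cultures.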 Conditions: S. cerevisiae cln2 rad14 strain, active compounds read high. In outline:
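Relative to vehicle controls, growth inhibition of compound-treated cln2 rad14 yeast was recorded.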

Test [5] can be described thus: NCI Yeast Anticancer Drug Screen. Data for the bub3 strain (AID 167). The note with it: S. cerevisiae bub3 mutant strain, active compounds read high. The essentials: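 Compounds were applied to a genetically altered yeast strain carrying a cell-cycle control defect. Growth inhibition was scored against vehicle-treated controls.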
The nature of test [6]: NCI Yeast Anticancer Drug Screen. Data for the mlh1 rad18 strain (AID 175). The note with it: S. cerevisiae mlh1 rad18 strain growth inhibition, active compounds read high. In outline: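 Test agents were incubated with a yeast strain of defined genotype (DNA damage repair defect). Inhibition of growth was derived by comparison with vehicle-exposed cultures.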
The mark [7] stands for this setting: at 5.0 µM (retest, dose inferred, filed as 0.5).
Where [8] appears, read: at 50.0 µM (retest, dose inferred, filed as 5.0).

Compounds without any hit were thinned out: in the full panel of roughly 79,000, 15% have a hit. A number with no mark means an inactive call. Activity calls are given as the source filed them. Cut-off read from the data, not from the text of the source: active = growth inhibition above about 70%; inactive = the rest.

On to `CCOC(=O)/C(C)=N/Nc1cc(Cl)ccc1O`, for which the growth inhibition is 0% in test [1] (setting [7]); 55% in test [1] (setting [8]); 95.5% (active) in test [1] (at 50.0 µM); 4% in test [2] (setting [7]); 32% in test [2] (setting [8]); 94% (active) in test [2] (at 50.0 µM). The growth inhibition in test [3] (setting [7]) was 4%; in test [3] (setting [8]), 42%; in test [3] (at 50.0 µM), 58%; in test [4] (setting [7]) it was -62%; in test [4] (setting [8]), 51%; in test [4] (at 50.0 µM), 70.8% (active). Moreover, the growth inhibition is -6% in test [5] (setting [7]); -15% in test [5] (setting [8]); 34.5% in test [5] (at 50.0 µM); 7% in test [6] (setting [7]); 63% in test [6] (setting [8]); 88.8% (active) in test [6] (at 50.0 µM).

With `COc1ccccc1/C=C1\C=Cc2ccccc21`, the growth inhibition in test [1] (setting [7]) was -3%; in test [1] (setting [8]), 6%; in test [1] (at 50.0 µM) it was 31.9%; in test [2] (setting [7]) it was 0%; in test [2] (setting [8]), -1%; in test [2] (at 50.0 µM) it was 49.5%. Moreover, the growth inhibition in test [3] (setting [7]) was -4%; in test [3] (setting [8]), 8%; in test [3] (at 50.0 µM), 44.2%; in test [4] (setting [7]) it was -1%; in test [4] (setting [8]), -14%; in test [4] (at 50.0 µM), 26.2%. For the same compound, the growth inhibition is 3% in test [5] (setting [7]); -1% in test [5] (setting [8]); 78% (active) in test [5] (at 50.0 µM); -3% in test [6] (setting [7]); 7% in test [6] (setting [8]); 70.4% (active) in test [6] (at 50.0 µM).

Turning to `Cn1c(=O)ccc2cc(C(=O)c3ccccc3)ccc21`, the growth inhibition in test [1] (setting [7]) was 7%; in test [1] (setting [8]), 22%; in test [1] (at 50.0 µM), 30.2%; in test [2] (setting [7]) it was -9%; in test [2] (setting [8]), 7%; in test [2] (at 50.0 µM) it was 6.95%. For the same compound, the growth inhibition in test [3] (setting [7]) was -9%; in test [3] (setting [8]) it was -5%; in test [3] (at 50.0 µM), 14.4%; in test [4] (setting [7]), 39%; in test [4] (setting [8]), 51%; in test [4] (at 50.0 µM), 35.4%. Further, the growth inhibition was -7% in test [5] (setting [7]); 46% in test [5] (setting [8]); 16.8% in test [5] (at 50.0 µM); 9% in test [6] (setting [7]); 45% in test [6] (setting [8]); 65.7% in test [6] (at 50.0 µM).

As for `[O-][n+]1onc2ncccc21`, the growth inhibition was 34% in test [1] (setting [7]); 98% (active) in test [1] (setting [8]); 99.1% (active) in test [1] (at 50.0 µM); 38% in test [2] (setting [7]); 99% (active) in test [2] (setting [8]); 99.5% (active) in test [2] (at 50.0 µM). The growth inhibition is 54% in test [3] (setting [7]); 99% (active) in test [3] (setting [8]); 99.2% (active) in test [3] (at 50.0 µM); 33% in test [4] (setting [7]); 99% (active) in test [4] (setting [8]); 99.2% (active) in test [4] (at 50.0 µM). In addition, the growth inhibition was 66% in test [5] (setting [7]); 98% (active) in test [5] (setting [8]); 99.2% (active) in test [5] (at 50.0 µM); 63% in test [6] (setting [7]); 99% (active) in test [6] (setting [8]); 99.3% (active) in test [6] (at 50.0 µM).

Consider `O=C1OC(=O)C2C1C1C(c3ccccc3)=C(c3ccccc3)C2(O)C2C(=O)OC(=O)C12` (stereo not given), for which the growth inhibition in test [1] (setting [7]) was 25%; in test [1] (setting [8]), 25%; in test [1] (at 50.0 µM), 76.2% (active); in test [2] (setting [7]) it was 7%; in test [2] (setting [8]), 7%; in test [2] (at 50.0 µM), 81% (active). Further, the growth inhibition is 16% in test [3] (setting [7]); 16% in test [3] (setting [8]); 69.7% in test [3] (at 50.0 µM); 17% in test [4] (setting [7]); 17% in test [4] (setting [8]); 52.5% in test [4] (at 50.0 µM). For the same compound, the growth inhibition was 4% in test [5] (setting [7]); 4% in test [5] (setting [8]); 74% (active) in test [5] (at 50.0 µM); 18% in test [6] (setting [7]); 18% in test [6] (setting [8]); 29.7% in test [6] (at 50.0 µM).

In the case of `O=S1(=O)CCN(c2ccccc2CC(c2c[nH]c3ccccc23)c2c[nH]c3ccccc23)CC1`, the growth inhibition was 29% in test [1] (setting [7]); 90% (active) in test [1] (setting [8]); 88.5% (active) in test [1] (at 50.0 µM); -5% in test [2] (setting [7]); 73% (active) in test [2] (setting [8]); 74.8% (active) in test [2] (at 50.0 µM). In addition, the growth inhibition in test [3] (setting [7]) is 3%; in test [3] (setting [8]), 79% (active); in test [3] (at 50.0 µM), 87.7% (active); in test [4] (setting [7]), 5%; in test [4] (setting [8]), 62%; in test [4] (at 50.0 µM), 86.2% (active). The growth inhibition in test [5] (setting [7]) is 14%; in test [5] (setting [8]), 89% (active); in test [5] (at 50.0 µM) it was 90.6% (active); in test [6] (setting [7]), 34%; in test [6] (setting [8]), 94% (active); in test [6] (at 50.0 µM) it was 91.9% (active).

In the case of `O=C(CCl)N(Cc1ccccc1)Cc1ccccc1`, the growth inhibition in test [1] (setting [7]) was -2%; in test [1] (setting [8]) it was 92% (active); in test [1] (at 50.0 µM), 84% (active); in test [2] (setting [7]) it was -1%; in test [2] (setting [8]), 95% (active); in test [2] (at 50.0 µM) it was 92.1% (active). For the same compound, the growth inhibition in test [3] (setting [7]) was -8%; in test [3] (setting [8]), 94% (active); in test [3] (at 50.0 µM), 89.5% (active); in test [4] (setting [7]), 2%; in test [4] (setting [8]), 84% (active); in test [4] (at 50.0 µM), 42.5%. In addition, the growth inhibition was 6% in test [5] (setting [7]); 92% (active) in test [5] (setting [8]); 85% (active) in test [5] (at 50.0 µM); -1% in test [6] (setting [7]); 92% (active) in test [6] (setting [8]); 78.6% (active) in test [6] (at 50.0 µM).

With `S=c1n(-c2ccc(Cl)cc2)c2nc3ccccc3nc(/c2=N\Nc2cc(Cl)ccc2Cl)n1-c1ccc(Br)cc1`, the growth inhibition in test [1] (setting [7]) was 2%; in test [1] (setting [8]) it was 16%; in test [1] (at 50.0 µM) it was 50.3%; in test [2] (setting [7]), -9%; in test [2] (setting [8]), -12%; in test [2] (at 50.0 µM), 84.5% (active). For the same compound, the growth inhibition in test [3] (setting [7]) is 0%; in test [3] (setting [8]), 9%; in test [3] (at 50.0 µM) it was 78% (active); in test [4] (setting [7]), -6%; in test [4] (setting [8]), -24%; in test [4] (at 50.0 µM), 76% (active). Moreover, the growth inhibition in test [5] (setting [7]) is -6%; in test [5] (setting [8]), 15%; in test [5] (at 50.0 µM), 85.1% (active); in test [6] (setting [7]), 1%; in test [6] (setting [8]), 4%; in test [6] (at 50.0 µM) it was 68%.

In the case of `CSC(=S)NN=C(c1ccccn1)c1ccccn1`, the growth inhibition in test [1] (setting [7]) was 78% (active); in test [1] (setting [8]), 96% (active); in test [1] (at 50.0 µM), 94% (active); in test [2] (setting [7]), 24%; in test [2] (setting [8]), 31%; in test [2] (at 50.0 µM) it was 97.8% (active). Besides, the growth inhibition in test [3] (setting [7]) is 92% (active); in test [3] (setting [8]) it was 99% (active); in test [3] (at 50.0 µM), 85.4% (active); in test [4] (setting [7]) it was 4%; in test [4] (setting [8]), -19%; in test [4] (at 50.0 µM) it was 91.7% (active). Further, the growth inhibition in test [5] (setting [7]) is -5%; in test [5] (setting [8]), 96% (active); in test [5] (at 50.0 µM) it was -8.05%; in test [6] (setting [7]), 78% (active); in test [6] (setting [8]), 80% (active); in test [6] (at 50.0 µM), 36%.

`CSC(=S)CC(O)[C@@H]1CC2c3ccccc3C1c1ccccc12` (stereo not given in full): the growth inhibition in test [1] (setting [7]) is -5%; in test [1] (setting [8]), 94% (active); in test [1] (at 50.0 µM), 76.7% (active); in test [2] (setting [7]), 1%; in test [2] (setting [8]), 93% (active); in test [2] (at 50.0 µM), 84.3% (active). Also, the growth inhibition in test [3] (setting [7]) is 1%; in test [3] (setting [8]) it was 93% (active); in test [3] (at 50.0 µM), 65.7%; in test [4] (setting [7]), 2%; in test [4] (setting [8]), 92% (active); in test [4] (at 50.0 µM), 79.7% (active). Moreover, the growth inhibition was 17% in test [5] (setting [7]); 93% (active) in test [5] (setting [8]); 77% (active) in test [5] (at 50.0 µM); 5% in test [6] (setting [7]); 93% (active) in test [6] (setting [8]); 71.5% (active) in test [6] (at 50.0 µM).
